The source made the active and inactive calls. Entries that show only a call come without a potency.
What follows are compounds tested against Glucocorticoid receptor (Homo sapiens) (UniProt P04150) (assay: qHTS assay to identify small molecule agonists of the glucocorticoid receptor (GR) signaling pathway (AID 720691; active = well fitted activation curve with a large enough effect in the signal ratio in the repeat runs, not every such curve was filed as active; inconclusive = weak or mixed curves, or effect the other way; inactive = no such curve, though single readings can be large or run the other way; the % refers to the signal ratio; note: potency is the fitted concentration of half-maximal effect)). Details: GR-bla HeLa, beta-lactamase reporter ratio, 18 h; series mostly up to 62.4 µM.
Sequence of Glucocorticoid receptor (Homo sapiens) (P04150 whole entry, looked up): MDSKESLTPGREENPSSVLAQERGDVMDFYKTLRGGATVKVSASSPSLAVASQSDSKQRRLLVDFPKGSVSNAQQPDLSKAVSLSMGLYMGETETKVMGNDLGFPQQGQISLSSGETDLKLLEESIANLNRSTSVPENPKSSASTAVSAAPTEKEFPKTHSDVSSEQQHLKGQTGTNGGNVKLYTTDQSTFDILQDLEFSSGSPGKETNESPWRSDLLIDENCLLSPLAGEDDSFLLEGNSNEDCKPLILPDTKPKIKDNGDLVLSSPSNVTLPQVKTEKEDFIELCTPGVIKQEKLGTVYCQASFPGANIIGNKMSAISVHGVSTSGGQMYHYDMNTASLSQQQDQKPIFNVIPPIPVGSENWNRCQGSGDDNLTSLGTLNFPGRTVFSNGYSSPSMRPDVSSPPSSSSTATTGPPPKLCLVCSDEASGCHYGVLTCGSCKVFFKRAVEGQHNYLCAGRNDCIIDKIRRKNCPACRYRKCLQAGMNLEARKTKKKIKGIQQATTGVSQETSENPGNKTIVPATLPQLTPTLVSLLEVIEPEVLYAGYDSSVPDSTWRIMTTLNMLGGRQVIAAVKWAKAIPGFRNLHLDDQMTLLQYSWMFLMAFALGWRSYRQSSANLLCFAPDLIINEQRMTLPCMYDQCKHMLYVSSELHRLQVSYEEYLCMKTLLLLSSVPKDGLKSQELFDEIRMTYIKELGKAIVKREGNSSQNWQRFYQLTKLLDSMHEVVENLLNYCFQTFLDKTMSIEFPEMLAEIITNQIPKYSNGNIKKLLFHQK
Method in brief: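 GR-bla HeLa cells carrying a GRE-driven beta-lactamase reporter, exposed to compounds for 18 h at 37 C. Reporter activation read as fluorescence after 2 h with LiveBLAzer B/G FRET substrate at room temperature.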

SMILES | Potency
CCCCC(=O)N(C)C | inactive
Cc1cccc(Nc2ccncc2S(=O)(=O)NC(=O)NC(C)C)c1 | inactive
CCc1nccnc1C | inactive
Cc1ncc([N+](=O)[O-])n1CC(O)CCl (stereo not given) | inactive
CCOc1ccc(NC(=O)OC(C)C)cc1OCC | inactive
C[C@H](CCC(=O)O)[C@H]1CC[C@H]2[C@@H]3[C@H](O)C[C@@H]4C[C@H](O)CC[C@]4(C)[C@H]3C[C@H](O)[C@]12C | inactive
O=C(/C=C/c1ccccc1)NCCO | inactive
CNC(=O)C(c1ccccc1)c1ccccc1 | inactive
O=[Si]=O | inactive
C=CCOc1c(Br)cc(C(C)(C)c2cc(Br)c(OCC=C)c(Br)c2)cc1Br | inactive
CCCCOC(=O)[C@@H](C)Oc1ccc(Oc2ccc(C(F)(F)F)cn2)cc1 | inactive
CC(=O)OCC(=O)[C@@]1(O)[C@H](OC(C)=O)C[C@H]2[C@@H]3CCC4=CC(=O)C=C[C@]4(C)[C@@]3(F)[C@@H](O)C[C@@]21C | 134 nM [inconclusive] (active)
CC(C)COC(=O)COc1ccc(Cl)cc1Cl | inactive
CC(=O)c1ccc(OCC(=O)N2CCCCC2)cc1 | inactive
CN=C(NC#N)NCCSCc1csc(N=C(N)N)n1 | inactive
Cc1ccccc1C | inactive
CCC(CO)CO | inactive
COC(/C=C(\C)CCC=C(C)C)OC | inactive

What follows are compounds tested against Glucocorticoid receptor (Homo sapiens) (UniProt P04150) (assay: qHTS assay to identify small molecule antagonists of the glucocorticoid receptor (GR) signaling pathway (AID 720692; active = well fitted inhibition curve with a large enough effect in the signal ratio in the repeat runs, not every such curve was filed as active; inconclusive = weak or mixed curves, or effect the other way; inactive = no such curve, though single readings can be large or run the other way; the % refers to the signal ratio)). Details: GR-bla HeLa, beta-lactamase FRET ratio, dexamethasone-stimulated, 18 h; series mostly up to 58.5 µM.
Method in brief: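 GR-bla HeLa cells carrying a GRE-driven beta-lactamase reporter received compound after 4 h plating, then dexamethasone (5 nM final). After 18 h at 37C, the FRET substrate was loaded for 2 h at room temperature and fluorescence read.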

SMILES | outcome
CCCCC(CC)C(=O)OC(C)C (stereo not given) | inactive
CCCCC(=O)N(C)C | inactive
Cc1nc([N+](=O)[O-])cn1-c1ccc([N+](=O)[O-])cc1 | inactive
Cc1cccc(Nc2ccncc2S(=O)(=O)NC(=O)NC(C)C)c1 | inactive
N#CCCOCCOCCC#N | inactive
CCc1nccnc1C | inactive
Cc1ncc([N+](=O)[O-])n1CC(O)CCl (stereo not given) | inactive
CCOc1ccc(NC(=O)OC(C)C)cc1OCC | inactive
C[C@H](CCC(=O)O)[C@H]1CC[C@H]2[C@@H]3[C@H](O)C[C@@H]4C[C@H](O)CC[C@]4(C)[C@H]3C[C@H](O)[C@]12C | inactive
NCCc1ccn[nH]1 | inactive
CNC(=O)C(c1ccccc1)c1ccccc1 | inactive
O=[Si]=O | inactive
CC(C)COC(=O)COc1ccc(Cl)cc1Cl | inactive
CC(=O)c1ccc(OCC(=O)N2CCCCC2)cc1 | inactive
CN=C(NC#N)NCCSCc1csc(N=C(N)N)n1 | inactive
CCC(CO)CO | inactive
COC(/C=C(\C)CCC=C(C)C)OC | inactive
